# Only some compounds are listed: those with a hit (about 4.6% of all), similar ones and a draw of the others.
# D1 antagonist: blocks dopamine activation of the human D1 receptor; activity change, negative = inhibition, % at 10 µM; 3.2% of 360,000 active; AID 504652; P21728; HEK293 TREx D1 cells, calcium flux, dopamine EC80; stronger effect = lower value; in the data active = activity change below about -30%; note: % is set by controls: 0 for no effect and ±100 for the full control effect
# Target sequence (P21728 whole entry, looked up): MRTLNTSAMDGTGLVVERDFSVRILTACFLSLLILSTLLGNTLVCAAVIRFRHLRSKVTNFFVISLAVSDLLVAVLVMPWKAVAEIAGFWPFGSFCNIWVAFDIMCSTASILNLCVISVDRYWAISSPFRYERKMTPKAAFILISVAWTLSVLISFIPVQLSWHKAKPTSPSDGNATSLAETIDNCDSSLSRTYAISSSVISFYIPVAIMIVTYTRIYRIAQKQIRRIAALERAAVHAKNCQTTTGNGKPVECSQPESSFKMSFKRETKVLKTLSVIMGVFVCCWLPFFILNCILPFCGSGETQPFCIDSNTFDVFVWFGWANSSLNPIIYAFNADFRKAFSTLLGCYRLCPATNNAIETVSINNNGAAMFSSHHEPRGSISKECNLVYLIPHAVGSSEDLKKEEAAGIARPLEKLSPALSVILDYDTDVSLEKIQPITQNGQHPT
#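 Using tetracycline-induced force-coupled D1 Hek293 cells and a calcium dye, signals were followed for 180 s after compound, then for 180 s after EC80 dopamine, to detect inhibitors.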
# D1 PAM: potentiators of human D1 dopamine receptor; P21728; HEK293 TREx D1 cells, calcium flux, dopamine EC20 potentiation; potentiation, % at 10 µM; 0.036% of 360,000 active; in the data active = potentiation above about 30%; note: 0% is about no effect
# D1 ag: activates the human D1 dopamine receptor | P21728 | AID 504660 | 1% of 360,000 active | HEK293 T-REx D1 cells, calcium flux, agonist mode | activation, % at 2 µM; note: 0% is about no effect
#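 Tetracycline-induced HEK293 TREx D1 cells, force-coupled to calcium signalling, were dye-loaded with a no-wash calcium kit. Compound was pin-added after a 10 s baseline. Fluorescence was read kinetically at 1 cycle/s for 180 s, with calcium rises flagged as agonism.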
# TRHR agonist: activates the human TRH receptor; P34981; TRHR cells, calcium flux fluo-8, FDSS agonist mode; activation, % at 2 µM; 0.18% of 360,000 active; AID 493084; note: 0% is about no effect
#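 In this calcium-flux screen, cells bearing human TRHR are dye-loaded with fluo-8, baselined for 10 cycles, then exposed to library compounds; positive kinetic calcium responses during the agonist phase mark hits, with TRH as control.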
# TRHR enhancer: allosterically enhances the human TRH receptor | P34981 | TRHR cells, fluo-8 calcium fluorescence, EC20 TRH enhancement | enhancement, % at 2 µM | 0.66% of 360,000 active; in the data active = enhancement above about 30%; note: 0% is about no effect
#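 TRHR-expressing cells loaded with fluo-8 calcium dye were read kinetically (ex 480/em 530) during compound addition, then stimulated with an EC20 of TRH (10 nM final). Enhancement of the Gq-mediated intracellular calcium response was scored.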
# The depositor's hits bear a star; / = not tested or not shown; ! = not confirmed by another sample. Cut-off read from the data, not from the text of the source, unless noted: active = activation above about 30%; inactive = the rest.
SMILES,D1 antagonist,D1 PAM,D1 ag,TRHR agonist,TRHR enhancer
CN(C)CCC=C1c2ccccc2C=Cc2ccccc21,-100.1*,-4.7,13.4,1.0,8.8
CC(C)(C)C1CCC2(CC1)NC(CO)(CO)CO2 (stereo unspecified),-34.0*,-1.4,0.5,0.8,10.2
CN(CCC#N)C(=O)c1ccc(CNS(=O)(=O)c2ccc(F)cc2)cc1,-11.1,2.4,2.4,-0.2,19.3
CC(=O)N1c2ccc(S(=O)(=O)N3CCC(C(=O)NCCc4ccc(Cl)cc4)CC3)cc2CC1C (stereo unspecified),-29.2,-5.1,8.7,-0.1,-7.5
CC(=O)N=Cc1c(C)c(C#N)c(=O)n(C)c1O,-56.7*,-9.3,10.1,-1.9,-3.6
O=C(Nc1nnc(C2=COCCO2)o1)c1ccc(Br)cc1,-34.0*,-6.4,0.1,-0.5,-3.3
COc1ccccc1Cc1nc2ccccc2nc1SCC(=O)N1CCCCC1,-1.7,-2.1,1.3,0.1,3.5
CCOc1ccc(CONS(=O)(=O)c2ccc(NC(C)=O)cc2)cc1Cl,-24.7,-8.8,68.5*,0.4,-2.9
CC(Nc1cc(N2CCNCC2)ccc1[N+](=O)[O-])c1ccccc1 (stereo unspecified),3.1,-1.8,41.6*,-0.7,1.9
CS(=O)(=O)N(CC(=O)N1CCN(c2ccc(F)cc2)CC1)c1ccc(F)c(Cl)c1,/,0.5,-1.2,0.3,39.3*
O=c1c2ccccc2[nH]c(=S)n1CCC1=CCCCC1,-1.2,-8.8,3.1,-0.2,-2.5
COC(=O)CNC(=O)CSc1nc2c(sc(=S)n2-c2ccccc2)c(=O)[nH]1,-37.2*,-5.6,0.7,0.0,-26.8
CCN(C(=S)NCCOC)c1cccc2ccccc12,/,-10.9,0.2,-1.0,5.5
O=S(=O)(c1ccc2c(c1)OCCO2)N1CCC(n2nnc3cc(F)ccc32)CC1,-3.7,-6.9,4.6,0.9,-2.9
Cc1nc(N2CCc3ccccc3C2)[nH]c(=O)c1Cc1ccccc1,-44.4*,-5.5,2.7,-1.6,0.6
Cc1c(C(=O)NCc2ccco2)oc2c(F)cccc12,-20.1,-6.7,0.6,0.3,37.0*
CCn1cc(C(=O)NN)c(=O)c2cc(F)c(NC3CCCCC3)cc21,5.3,-2.9,-0.5,-0.7,24.4
COc1ccccc1-c1noc2ncnc(Nc3cccc(C)c3C)c12,-32.0*,-6.2,2.4,-0.9,-5.7
COc1ccc(C(=O)C2CCN(C(=O)c3ccc(C)cc3)CC2)cc1,-20.7,-0.6,4.3,-0.9,-4.9
Cc1ccc(Nc2nc(-c3cccnc3)cs2)cc1Cl,-4.2,-4.7,5.9,0.5,-0.8
CCOCCCNC(=O)C1CCN(S(=O)(=O)N(CC(C)C)CC(C)C)CC1,-6.4,-7.1,8.8,-1.1,5.8
CCC(CC)C(=O)Nc1ccc(C(=O)Nc2cc(C)on2)cc1,-1.6,5.0,1.4,-0.2,0.2
O=C(c1ccc2c(c1)N(Cc1ccccc1)C(=O)c1ccccc1S2(=O)=O)N1CCN(Cc2ccccc2)CC1,-0.4,-0.1,1.2,0.3,-2.7
Cc1ccc(S(=O)(=O)N(Cc2ccccc2)c2ccccc2C(=O)NCc2cccnc2)cc1,-38.3*,-6.2,2.9,-1.0,1.6
COc1ccc(C(=O)COC(=O)Cn2c(C)csc2=O)c(OC)c1,-33.3*,-1.5,10.8,-0.3,10.1
SMILES,D1 antagonist,D1 PAM,D1 ag,TRHR agonist,TRHR enhancer
Cc1cc(Cl)ccc1Oc1ncc(-c2ccc(Cl)cc2)cn1,-65.7*,7.3,6.9,0.2,-3.0
O=C(NC1CCCC1)C1CCCN1S(=O)(=O)c1cccc2cccnc12 (stereo unspecified),-34.0*,-5.0,1.1,0.0,-3.8
O=c1cc(C(F)(F)F)[nH]c2c(C(F)(F)F)cccc12,-22.3,-5.0,31.6*,4.7,-1.1
CCc1ccc(NC(=O)C2CCN(c3nnc(-n4c(C)ccc4C)s3)CC2)cc1,-6.2,-2.6,-1.4,-0.2,-0.8
Cc1ccc(NC(=O)COC(=O)CNC(=O)c2ccc(C)s2)cc1,-8.0,-5.3,-0.1,-0.4,3.7
COc1ccc(S(=O)(=O)N2CCC(C(=O)NCc3cccnc3)CC2)cc1OC,-51.7*,21.9,1.7,-1.1,-1.0
COc1ccc(Cl)cc1NC(=O)CNc1ccccc1N1CCOCC1,-34.9*,-6.4,2.7,0.2,-0.3
O=C(OCCN1C(=O)c2cccc3c(N4CCOCC4)ccc(c23)C1=O)c1ccc(Cl)cc1Cl,-37.4*,-9.6,165.3*,71.1*,6.4
CCOC(=O)N1CCN(C(=S)NC(=O)c2ccc(F)cc2)CC1,-10.2,-1.7,0.0,0.4,-2.6
O=C(NCCS(=O)(=O)c1ccc(Br)cc1)c1ccc(Cl)cc1Cl,-39.1*,-7.7,0.9,-0.6,-1.0
NC(=O)CC(NC(=O)Cc1ccc(Br)cc1)c1ccc(NCCN2CCCCC2)c([N+](=O)[O-])c1 (stereo unspecified),-45.0*,0.2,3.6,0.0,10.3
COc1cc(OC)c(-c2cc(C(=O)NCc3ccc(F)cc3)c3c(-c4ccccc4)[nH]nc3n2)cc1OC,11.2,0.3,5.2,0.9,10.4
Cc1cc(C)n(C(=O)Cn2nc(C)c(Br)c2C)n1,-2.2,1.6,2.1,-0.5,2.4
Cc1ccc(CSc2nc(N)cc(N)n2)cc1,-8.3,0.0,1.1,0.2,19.7
Cc1ccc(C)c(NC(=O)c2nnn(Cc3ccc(F)cc3Cl)c2N)c1,-31.9*,-3.1,78.6*,8.6,-0.5
CCOc1cc(S(=O)(=O)NCc2cccs2)ccc1Cl,-37.1*,-3.1,2.1,-0.3,-1.3
COC(=O)N1CC(C)N(C(=O)OC)CC1C (stereo unspecified),0.1,4.3,2.3,0.7,2.4
O=C(OC1CCOC1=O)c1cc(-c2ccc(Br)cc2)nc2ccccc12 (stereo unspecified),12.1,3.2,6.4,-0.2,17.4
CCOC(=O)CN(Cc1ccccc1)S(=O)(=O)c1ccc(NC(C)=O)cc1,-6.3,4.5,10.0,-0.7,4.5
CCN(CC)CCCC(C)NC(=O)c1cc(=O)c2ccccc2o1 (stereo unspecified),-19.0,-8.5,5.1,0.1,-3.1
